Values joined by “and” are separate entries in the source; they are usually repeats but may differ in a detail not shown here. Equal entries are not always repeated. Structures can show the parent of a compound that is named as a salt. ± gives the uncertainty stated by the source.
Each molecule was assayed on NCC-MFS5-C1 (assay: cell viability relative to DMSO control; higher = less growth inhibition). Details: 10 µM; treatment time: 3 days.
Experimental: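 NCC-MFS5-C1 myxofibrosarcoma cells (1x10^4 per well, 384-well) were treated on day 2 with 10 µM of each drug. On day 5, viability was read by CCK-8 absorbance at 450 nm and normalised to the DMSO control (%), n = 2.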

| Compound | cell viability |
| --- | --- |
| CC(=O)c1c(C)c2cnc(Nc3ccc(N4CCNCC4)cn3)nc2n(C2CCCC2)c1=O | 50.3% and 42.8% |
| CCOC(=O)[C@H](CCc1ccccc1)N[C@H]1CS[C@H](c2cccs2)CN(CC(=O)O)C1=O [Temocapril HCl] | 86 ± 1.2% |
| CNC(=O)c1cc(Oc2ccc(NC(=O)Nc3ccc(Cl)c(C(F)(F)F)c3)cc2)ccn1 [Sorafenib] | 64.2 ± 1.6% |
| CCC(C)n1ncn(-c2ccc(N3CCN(c4ccc(OCC5COC(Cn6cncn6)(c6ccc(Cl)cc6Cl)O5)cc4)CC3)cc2)c1=O (stereo not given) [Itraconazole] | 77.7 ± 15% |
| COc1cccc2c1C(=O)c1c(O)c3c(c(O)c1C2=O)C[C@@](O)(C(=O)CO)C[C@@H]3O[C@H]1C[C@H](N)[C@@H](O)[C@H](C)O1 [Epirubicin HCl] | 45.5 ± 1% |
| COc1cc([C@@H]2c3cc4c(cc3[C@@H](O[C@@H]3O[C@@H]5CO[C@@H](C)O[C@H]5[C@H](O)[C@H]3O)[C@H]3COC(=O)[C@H]23)OCO4)cc(OC)c1O [Etoposide] | 74.3 ± 9% |
| CC[C@@]1(O)C(=O)OCc2c1cc1n(c2=O)Cc2cc3c(CN(C)C)c(O)ccc3nc2-1 [Topotecan HCl] | 33.3 ± 5.3% |
| CS(=O)(=O)c1ccc(C(=O)Nc2ccc(Cl)c(-c3ccccn3)c2)c(Cl)c1 [Vismodegib (GDC-0449)] | 70.2 ± 7.4% |
| C=C1c2cccc(O)c2C(O)=C2C(=O)[C@]3(O)C(O)=C(C(N)=O)C(=O)[C@@H](N(C)C)[C@@H]3[C@@H](O)[C@H]12 [Methacycline HCl] | 92.3 ± 5.3% |
| CC[C@@H]1/C=C(\C)C[C@H](C)C[C@H](OC)[C@H]2O[C@@](O)(C(=O)C(=O)N3CCCC[C@H]3C(=O)O[C@H](/C(C)=C/[C@@H]3CC[C@H](Cl)[C@H](OC)C3)[C@H](C)[C@@H](O)CC1=O)[C@H](C)C[C@@H]2OC [Pimecrolimus] | 41.3 ± 5.4% |

From the supplement of paper PMC8773631
